According to PubChem BioAssay (NCI):
About 83,000 compounds went through this panel and 20% of them were active in at least one assay; those are over-represented in the sample as a whole.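 96-well plates, one dose, 48 hours. Percent growth reported; active if below 10.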 Values without a mark were called inactive. Active and inactive are the calls of the source.

Assays:
Assay in all cases: NCI-60 one-dose screen, 48 h (100 = growth as untreated, 0 = no growth, -100 = all killed)
NCI-H23 lung = conditions: 10 µM unless noted
NCI-H226 lung = conditions: 10 µM unless noted
NCI-H322M lung = conditions: 10 µM unless noted
HOP-62 NSCLC = conditions: 10 µM unless noted
NCI-H460 lung = conditions: 10 µM unless noted
HOP-92 NSCLC = conditions: 10 µM unless noted
NCI-H522 lung = conditions: 10 µM unless noted
A549/ATCC NSCLC = conditions: 10 µM unless noted
786-0 renal = conditions: 10 µM unless noted
COLO 205 colon = conditions: 10 µM unless noted
DU-145 prostate = conditions: 10 µM unless noted
K-562 leukemia = conditions: 10 µM unless noted
MALME-3M melanoma = conditions: 10 µM unless noted
MDA-MB-231 breast = conditions: 10 µM unless noted
RXF 393 renal = conditions: 10 µM unless noted
SF-268 CNS = conditions: 10 µM unless noted
SF-295 CNS = conditions: 10 µM unless noted
SF-539 CNS = conditions: 10 µM unless noted
UACC-257 melanoma = conditions: 10 µM
M14 melanoma = conditions: 10 µM unless noted

SMILES | growth (NCI-H23 lung) | growth (NCI-H226 lung) | growth (NCI-H322M lung) | growth (HOP-62 NSCLC) | growth (NCI-H460 lung) | growth (HOP-92 NSCLC) | growth (NCI-H522 lung) | growth (A549/ATCC NSCLC) | growth (786-0 renal) | growth (COLO 205 colon) | growth (DU-145 prostate) [%] | growth (K-562 leukemia) | growth (MALME-3M melanoma) [%] | growth (MDA-MB-231 breast) [%] | growth (RXF 393 renal) | growth (SF-268 CNS) [%] | growth (SF-295 CNS) | growth (SF-539 CNS) | growth (UACC-257 melanoma) | growth (M14 melanoma)
COc1ccc(-c2nc(-c3nc4ccc(F)cc4[nH]3)cc3c2[nH]c2ccccc23)cc1 | 53.3% | 70.6% | 19% | 48.7% | 10.5% | 31.8% | 44.4% | 14.3% | 63.2% | 44.1% | 25.6 | 20.3% | 39.1 | 43.6 | 56.5% | 41.3 | 55.5% | 69.1% | 9.58% (active) | 36%
COc1ccc(/C=N/NC(=O)Cn2c(Cc3cccc4ccccc34)nc3ccccc32)cc1 | 90.3% | 92.7% | 84.5% | 89.3% | 106% | 101% | 77.7% | 95% | 102% | 106% | 105 | 89.4% | 92.4 | 91.2 | 109% | 95.6 | 88.9% | 90.7% | 99.4% | 105%
CCOC(=O)[C@H](CSSc1ncnc2cc[nH]c12)NC(=O)[C@@H](C)c1ccc2cc(OC)ccc2c1 | 19.9% | 39.9% | 10.7% | 23.2% | 32.7% | 46% | 11.3% | 59.9% | 25.5% | 3.67% (active) | 33.4 | 13.5% | 56.2 | 28.2 | 57.9% | 33.1 | 16.7% | 11.4% | 28.2% | 6.45% (active)
COc1c(NC[C@H]2OC(O)[C@H](O)[C@@H](O)[C@@H]2O)c(=O)c1=O (stereo not given in full) | 97% | 98.3% | 98% | 102% | 104% | 95.6% | 114% | 94.2% | 102% | 112% | 115 | 96.4% | 92.9 | 106 | 96.6% | 102 | 107% | 94.1% | 102% | 108%
CC(C)(C)OC(=O)N[C@@H](Cc1ccccc1)C(=O)N(Cc1ccccc1)C1(C(=O)NCc2ccccc2)CCN(Cc2ccccc2)CC1 | 49.3% | 70% | 64.3% | 56.2% | 26.6% | -8.51% (active) | 43.7% | 24.8% | 51.7% | 16.3% | 75.6 | 11% | 25.6 | 22.9 | 61.9% | 58.5 | 39.2% | 47.2% | 24.2% | 40.2%
COc1cc(OC)c(C(=O)/C=C/c2cccc(C#N)c2)c(OC)c1 | -7.14% (active) | 3.93% (active) | -1.49% (active) | -9.93% (active) | 0.36% (active) | -5.88% (active) | -25.9% (active) | 2.27% (active) | 9.74% (active) | -6.79% (active) | 15.3 | 13.7% | 35.4 | 17.1 | -3.8% (active) | 13.5 | 1.75% (active) | -7.41% (active) | 32.2% | 6.71% (active)
N#Cc1ncc(-c2ccc(F)c(F)c2F)c(NC2CCCCCC2)n1 | 88.1% | 93.8% | 85.7% | 82.3% | 98.9% | 65.1% | 72% | 89.3% | 87.1% | 99.8% | 95.8 | 76.8% | 131 | 67 | 77.5% | 66.6 | 97.8% | 93.7% | 81.5% | 97.8%
C=CCn1c(C)nc2ccc(Nc3nc(Nc4ccc(F)cc4)nc4ccccc34)cc21 | 56% | 85.4% | 85.5% | 75.9% | 63.4% | -0.386% (active) | 57.9% | 52.1% | 76.7% | 43.7% | 74.1 | 21% | 74.5 | 73.8 | 66.6% | 66 | 31.4% | 73% | 92.6% | 45.2%
COc1cc(NC(=O)CCl)ccc(=O)c1 | 53.7% | 122% | 86.4% | 113% | 77.4% | 79% | 17.2% | 84.5% | 106% | 82.6% | 83.5 | 75.2% | 87.7 | 58.6 | 84.7% | 77.6 | 80.9% | 83.5% | 66% | 78.6%
Cc1cc(N/C=c2\sc3ncnn3c2=O)no1 | 91.6% | 108% | 81.5% | 103% | 105% | 92.2% | 90.8% | 107% | 100% | 112% | 93.7 | 98.5% | 87.3 | 102 | 113% | 90.1 | 99% | 107% | 105% | 92.8%
COc1cccc(/C=C2\SC(N3CCN(c4ccccn4)CC3)=NC2=O)c1 | 95.5% | 108% | 88.8% | 93.6% | 107% | 92.7% | 71.6% | 94.5% | 108% | 119% | 101 | 82.2% | 96.8 | 99.2 | 113% | 102 | 98.6% | 110% | 101% | 103%
Cc1nc(Nc2cccnc2)sc1C(=O)/C=C/c1ccc(Cl)cc1 | 92.8% | 62.5% | 32.1% | 15.6% | 70.6% | 92% | 44.7% | 26.5% | 12.3% | 43.8% | 17.6 | 7.88% (active) | 89.7 | 73.9 | 16.2% | 46.7 | 42.8% | -14.5% (active) | 73.7% | 38.2%
C=CCOc1cccc(/C=C/C(=O)c2sc(Nc3cccnc3)nc2C)c1 | 94.1% | 86.1% | 77.6% | 68.2% | 81.2% | 74.7% | 65.9% | 70.9% | 51.7% | 91.3% | 38.4 | 28.9% | 94.6 | 95.4 | 83.5% | 81.7 | 88.5% | 76.7% | 97.2% | 71.2%
COc1ccc(S(=O)(=O)N2CCN(c3cc4c(cc3F)c(=O)c(C(=O)O)cn4C3CC3)CC2)c(OC)c1 | 97% | 89% | 91.6% | 86.6% | 99% | 90.2% | 91.4% | 93.6% | 91.5% | 105% | 98.3 | 89.1% | 98 | 101 | 102% | 81.8 | 91.4% | 88.8% | 100% | 92.5%
CCC1CCc2nc3sc(C(=O)Nc4ccccc4C)c(N)c3cc2C1 (stereo not given) | 51.1% | 62.7% | 56.5% | 54.5% | 31.5% | 41.9% | 28.6% | 41.2% | 50.6% | 17% | 22.7 | 24.1% | 28.3 | 66.6 | 26.1% | 49.9 | 15.3% | 23.9% | 54.2% | 19.8%
